# Laboratory results: PubChem BioAssay AID504466 (National Center for Advancing Translational Sciences (NCATS), 2011)
# Among all 330,000 compounds or so, about 4,200 (1.3%) were called active. Not shown: some 6% with an inconclusive outcome. Shown is part of a subset that was picked to be rich in actives. Values without a mark were called inactive. The call rests on the fitted dose curve; in most records, active means well fitted activation curve with a large enough effect; inconclusive means small, poorly fitted or top-dose-only effect; inactive means no such curve, though single readings can be large or run the other way.
# Test: qHTS screen for small molecules that induce genotoxicity in human embryonic kidney (HEK293T) cells expressing luciferase-tagged ELG1; further: nearly all actives have a fitted effect of over 60% in size; on activity change, positive = activation: % of control where 0% means no effect
# Conditions: HEK293T ELG1-luciferase reporter, luminescence, 16 h; series mostly up to 46 µM; activity change, positive = activation: at the top concentration
# Text: NIH Molecular Libraries Probe Production Network [MLPCN] NIH Chemical Genomics Center [NCGC] MLPCN Grant: 1 R03 MH092164-01 Assay Provider: Kyungjae Myung, NHGRI, NIH Keywords: MLPCN, qHTS, NCGC, genotoxicity, cancer Assay Overview: Cancer cells divide rapidly compared to normal cells in the body. During cell division, cancer cells need to duplicate their genome by DNA replication. The failure of genome duplication leads to cancer cells' death. Therefore, inhibitors of DNA replication could specifically kill cancer cells. Based on this concept, many chemotherapeutic agents were developed and have been used to treat cancer patients. However, there are a limited number of agents available in the clinical setting, and some of those that do exist have low efficacy and severe side effects. Therefore, if we can find the compounds that effectively block DNA replication either by directly damaging DNA or by inhibiting other cellular mechanisms, the options for cancer treatment will be broadened. With this in mind, we developed a quantitative high-throughput ELG1-luciferase reporter gene assay. Since the level of human ELG1 protein is enhanced in response to genetic stresses, increases in luciferase activity can be used to identify compounds that cause genetic stress.
# Assay Protocol Summary: For genotoxicity screening, 2,000 cells in 5 uL/well were dispensed into white, solid-bottom 1536-well plates using a solenoid-based dispenser. Following transfer of 23 nL compound or DMSO vehicle by a pin tool, the plates were incubated 16 hr at 37 °C and 5% CO2. 5 ul ONE-Glo (Promega) was then added to each plate and following a 30 min incubation at room temperature, luciferase activity was quantified on a ViewLux CCD-based plate reader.
# Potency means the concentration at half of the fitted maximal effect.
Structure (SMILES),Potency,"activity change, positive = activation [%]"
Cc1ccccc1-n1c(C)cc(/C=C2\NC(=O)NC2=O)c1C,14.6 µM (active),
CN(C(=O)c1cccc(NC(=O)Cc2cccc([N+](=O)[O-])c2)c1)C1CCCCC1,,-3.81
COc1cc(OC)c(C(=O)NNC(=O)c2ccccc2-n2cccc2)cc1OC,,-4.42
CC[C@]12c3[nH]c4ccc(Cl)cc4c3CCN1C(=O)[C@@H](CC(=O)NCCN1CCOCC1)C[C@@H]2C(=O)N1CCN(C(=O)C2CC2)CC1,,5.63
O=C(Nc1cccc(-c2nc3ccccc3[nH]2)c1)c1ccc(C(=O)Nc2cccc(-c3nc4ccccc4[nH]3)c2)cc1,,8.18
Cc1ccc(C(=O)OCc2nc(N)nc(Nc3ccccc3C)n2)cc1,,1.15
Cc1ccc(C)c(NC(=O)CN(C)C(=O)COc2ccc3ccccc3c2)c1,,-2.21
CCOC(=O)c1ccc(NC(=O)CNC(=O)c2ccco2)cc1,,-0.116
N#Cc1ccc(C2N=C(c3ccccc3)NO2)cc1 (stereo not drawn),5.17 µM (active),
Cc1oc(-c2ccccc2F)nc1CS(=O)CC(=O)NCCN1CCCCC1C (stereo not drawn),,-1.89
CCCCCCOC(=O)NCC(O)c1ccccc1 (stereo not drawn),18.4 µM (active),
C=CCC[C@H](Cc1ccc(F)cc1)C(=O)OC[C@@H](NC(=O)[C@@H](CC=C)CC(=O)N[C@H](CO)Cc1ccccc1)C(C)(C)C,,-8.04
O=C(NCc1ccco1)c1nn2cccnc2c1Cl,,8.92
COc1ccc(-c2nnc3ccc(SCc4ccccc4)nn23)cc1,,-0.849
O=C(Nc1cccc(NC(=O)c2cccc(F)c2)c1)c1ccccc1,,-4.69
COc1ccc(/C=N/Nc2ccccc2C(=O)O)cc1,1.3 µM (active),
Nc1ncnc2c1ncn2[C@@H]1O[C@H](CNCc2cccn2-c2nccs2)[C@@H](O)[C@H]1O,,4.38
CN(CC(=O)NCCc1ccc(S(N)(=O)=O)cc1)CC(=O)Nc1ccc(Cl)cc1,,0.0154
CN(CC(=O)O)C(=O)c1ccccc1,,2.86
O=C(CN1C(=O)NC2(CCCCCC2)C1=O)NCc1ccc(F)cc1,,-1.42
O=C(c1cc(-c2ccc(F)cc2)on1)N1CCN(c2ccc(F)cc2)CC1,,1.19
Cc1csc(NC(=O)c2ccc(-c3ccc(Cl)cc3Cl)o2)n1,,3.82
Cc1ccc(NC(=O)C2CC2)cc1S(=O)(=O)N1CCOCC1,,-0.262
CCn1c(SCc2ccccc2)nc2cc(OC)c(OC)cc2c1=O,,3.09
CC(=O)Oc1ccc(NC(=O)CCC2CCCCC2)c(C(=O)O)c1,,-2.29

Structure (SMILES),Potency,"activity change, positive = activation [%]"
CC(Sc1ncnc2c1cnn2-c1ccccc1)C(=O)Nc1ccc(N2CCOCC2)cc1 (stereo not drawn),,4.63
COc1ccccc1OCC(=O)OCc1cc(-c2ccco2)on1,,-0.824
COc1ccc(Br)cc1C(=O)NC(=S)Nc1cc(-c2nc3ccccc3[nH]2)ccc1C,,0.519
COc1ccccc1CSc1nc2ccccc2[nH]1,23.1 µM (active),
CCC(C)N(C(=O)CSc1ncnc2c1cnn2-c1ccccc1)C1CCS(=O)(=O)C1 (stereo not drawn),,8.25
O=C(Cn1cc(C(F)(F)F)ccc1=O)Nc1ccc2c(c1)OCCO2,,-0.83
COc1ccc2[nH]c3c(c2c1)CCN1C(=O)C(CC(=O)NCc2cccc(C(F)(F)F)c2)C[C@H](C(=O)N2CCOCC2)[C@@]31C (stereo partly drawn),,2.26
COc1ccc(NC(=O)c2sc(N)nc2-c2ccccc2)cc1,,1.11
C[C@H](CO)N1C[C@H](C)[C@@H](CN(C)S(=O)(=O)c2ccc(F)cc2)Oc2ccc(NC(=O)CCC(F)(F)F)cc2C1=O,,-1.82
CN1C(=O)[C@H]2[C@@H](/C=C/c3ccccc3)N3C(=O)CN(Cc4ccc(-c5ccccc5)cc4)C(=O)[C@@]3(C)[C@H]2C1=O,,-1.14
CCOC(=O)C1CCN(CC(=O)Nc2ccc(OC)c(S(=O)(=O)N3CCCCC3)c2)CC1,,-1.03
CC(C)c1ccc(C(=O)NCCCc2ccccc2)cc1,18.4 µM (active),
CCOC(=O)c1oc2ccccc2c1NC(=O)c1cccs1,,-1.95
C[C@@H]1CN([C@@H](C)CO)C(=O)c2cc(NC(=O)C3CC3)ccc2O[C@H]1CN(C)C,,3.36
Cc1cccc(-n2ncc3c(N4CCc5ccccc54)ncnc32)c1,2.59 µM (active),
CCN(CC)c1ccc(/C=N/NC(=O)CNC(=O)c2cccnc2)cc1,,2.7
O=C(CCc1ccc(S(=O)(=O)N2CCOCC2)cc1)OCC(=O)c1ccc(Br)cc1,,-0.314
Cc1ccc(NC(=O)c2cnc(SCC(=O)NCC3CCCO3)n(C)c2=O)cc1 (stereo not drawn),20.6 µM (active),
O=C(Nc1ccn(Cc2ccccc2F)n1)c1ccc(COc2ccc(Cl)cc2Cl)o1,,-6.31
O=C(O)c1ccccc1C(=O)Nc1nc(-c2ccccc2)cs1,,1.21
O=C(Nc1ccccc1)c1ccc2c(c1)OCO2,9.2 µM (active),
COc1ccc(S(=O)(=O)N2CCCCCC2)cc1NC(=O)Cc1ccc(OC)c(OC)c1,,-1.59
Cc1ccc(-n2c(SCC(=O)N3CCC(C(=O)O)CC3)nc3ccccc3c2=O)cc1C,14.6 µM (active),
O=c1c2c(nc3n1CCCCC3)sc1c(O)cccc12,2.06 µM (active),
N/C(=N\OC(=O)Cc1ccc([N+](=O)[O-])cc1)c1ccccn1,,12

Structure (SMILES),Potency,"activity change, positive = activation [%]"
CN1CCN(c2ccc(NC(=O)c3ccccc3)cc2)CC1,10.3 µM (active),
O=C(OCC(=O)N1CCCCC1)c1ccc(OC(F)(F)F)cc1,,3.48
COc1ccc(/C=N\NC(=O)c2sc(N)nc2C)cc1OC,,12.3
O=C(Nc1ccc(N2CCOCC2)cc1)c1cccc(S(=O)(=O)N2CCOCC2)c1,,-1.33
CCOC(=O)C1=C(C)N(C[C@@H]2CC[C@@H](Cc3ccc(-c4ccccc4)cc3)O2)C(=O)NC1c1ccc([N+](=O)[O-])cc1 (stereo partly drawn),,-1.18
c1ccc(CCN2CN=C(Nc3nc4ccccc4o3)NC2)cc1,18.4 µM (active),
Cc1ccc(NC(=O)CN(C)C(=O)c2ccc(Cl)c(S(=O)(=O)NCc3ccco3)c2)cc1,,-2.11
CCCCCCSc1ccc([C@@H]2[C@H]3C(=O)N(CC)C(=O)[C@H]3[C@]3(C(=O)OC)CCCCN23)cc1,,1.28
O=C(/C=C/c1ccc2c(c1)OCO2)NCc1cn2cc(Cl)ccc2n1,,1.4
O=C(NN=Cc1ccc(N2CCOCC2)cc1)c1cc2ccccc2cc1O,,-2.13
COc1ccc(C(=O)OCC(=O)Nc2cccc(C(C)=O)c2)cc1OC,,-2.98
Cc1ccc(Oc2nc(-c3ccccn3)nc3ccccc23)cc1,,-14.1
COc1ccc(C(=O)Nc2ccccc2C(=O)NCc2ccco2)cc1,,2.53
Cc1cccc(S(=O)(=O)CC(=O)Nc2nc(-c3ccccc3)cs2)c1,,-2.42
CC(=O)c1ccc(S(=O)(=O)N2CCN(C(=O)/C=C/c3ccc4ccccc4n3)CC2)cc1,,-6.07
O=C(COC(=O)c1cccnc1Cl)NC(=O)NC1CCCCC1,,3.37
CC1O[C@H](OC2C(COC3OC(CO)C(O)[C@H](O)C3O)OC(OC3CC[C@]4(C)C(CC[C@@]5(C)[C@@H]4C=C[C@]46OC[C@@]7(CCC(C)(C)C[C@H]74)C(O)C[C@@]56C)C3(C)C)C(O)C2O)C(O)C(O)C1O (stereo partly drawn),,2.19
COc1cc(/C=C/C(=O)OCC(=O)c2ccccc2)cc(OC)c1OC,,5.34
Cc1ccc(OCC(=O)Nc2ccc(-c3nc4ncccc4o3)cc2)cc1,,5.43
C[C@H](CO)N1C[C@H](C)[C@@H](CN(C)S(=O)(=O)c2ccc(F)cc2)Oc2c(NC(=O)Nc3ccccc3)cccc2C1=O,,-6.35
Cc1noc(C)c1S(=O)(=O)N(C)C[C@H]1Oc2c(NC(=O)Nc3ccc4c(c3)OCO4)cccc2C(=O)N([C@H](C)CO)C[C@@H]1C,,-1.28
COCCn1c(C)cc(C(=O)CN2c3cccc4cccc(c34)S2(=O)=O)c1C,,6.69
CCN(C[C@H]1N[C@@](CC)(C(=O)OC)[C@H]2C(=O)N(Cc3ccccc3)C(=O)[C@@H]12)S(=O)(=O)c1ccc(C(F)(F)F)cc1,,-1.39
COc1ccccc1CNC(=O)COC(=O)c1cccs1,,-1.05
COc1ccc(OCc2cc(C(=O)NCC3(C)COC3)no2)c(Cl)c1,,12

Structure (SMILES),Potency,"activity change, positive = activation [%]"
CCCCC[C@@H]1C=C(C(=O)O)[C@H](c2ccc(C#N)cc2)N1S(=O)(=O)c1ccc(C)cc1,,0.217
Cn1nnnc1SCC(=O)Nc1sccc1C(N)=O,,4.53
C[C@H]1CN([C@@H](C)CO)C(=O)Cc2cc(NC(=O)Cc3ccccc3)ccc2O[C@H]1CN(C)S(=O)(=O)c1cccs1,,1.09
CN(C)c1ccc(-c2nnc(-c3cccnc3)o2)cc1,10.3 µM (active),
Cc1ccc2c(c1)NC(=O)[C@@]1(C)[C@@H](c3ccccc3)[C@H]3COc4ccc(Cl)cc4[C@@H]3N1C2=O,,-1.37
COc1ccc(C2=NN(c3nc4ccccc4s3)C(=O)C2)cc1,,-0.0195
C[C@H](NS(=O)(=O)c1ccc(Cl)cc1)C(=O)OCC(=O)N1CCOCC1,,-0.494
CC1CCCCC1NC(=O)Cn1cnc2c1c(=O)n(C)c(=O)n2C (stereo not drawn),,-0.309
C(=N/N1CCN(c2ccccc2)CC1)/c1cccs1,14.6 µM (active),
COc1ccc(NS(=O)(=O)c2cc(NC(=O)c3ccc(S(=O)(=O)N(C)C)cc3)ccc2N2CCOCC2)cc1,,-0.544
Cc1cc(C)cc(NC(=O)N2CCCCCCC2)c1,,0.91
CCC1(CC)NC(=O)N(Cc2nc3ccccc3s2)C1=O,,0.75
CC(C)Cc1cc(C(=O)Nc2cc(Br)ccc2O)no1,8.2 µM (active),
Cc1ccc(OCCCC(=O)Nc2ccc3c(c2)OCCO3)cc1,,3.35
CCCCSc1nnc(-c2ccc(C)cc2)o1,2.06 µM (active),
O=C(CSc1nnc(-c2ccncc2)o1)Nc1cccc(Cl)c1,,14.8
O=C1NC(Cc2ccc(O)cc2)c2nc3ccc(Cl)cc3c(=O)n2-c2ccccc21 (stereo not drawn),,-0.0778
Cc1noc(C)c1NC(=O)Nc1ccc2c(c1)C(=O)N([C@H](C)CO)C[C@H](C)[C@@H](CN(C)C(=O)Nc1ccccc1)O2,,3.31
O=C(c1cnn(-c2ccc(Cl)cc2)c1)c1ccccc1O,7.3 µM (active),
Cc1ccc2cc(/C=N/NC(=O)[C@@H]3CCCN3)c(Cl)nc2c1,,4.73
O=C(c1cc(-c2ccc(O)cc2)on1)N1CCOCC1,4.61 µM (active),
Cc1ccc(C(=O)c2c(NC(=O)c3ccccc3)sc(C)c2C)cc1,,-2.49
CCOC(=O)CCCCCC(=O)Nc1ccc2c(c1)CC(=O)N([C@@H](C)CO)C[C@H](C)[C@@H](CN(C)Cc1ccccc1)O2,,1.2
